For 29 molecules, Potency results are on record in PubChem BioAssay (Tox21).

Molecules are shown by their SMILES. “And” between values parts separate entries of the source, which are not always exact repeats. Identical values can stand only once. Inconclusive results are not listed. Entries that show only a call come without a potency. The source made the active and inactive calls. Calls follow the shape of the dose curve; as a rule, active = well fitted cell-killing curve with a large enough effect in the repeat runs; inconclusive = weak or mixed curves, or effect the other way; inactive = no such curve, though single readings can be large or run the other way.
Potency is read from the fitted curve at half-maximal effect.

A short description of this assay: qHTS assay for small molecule activators of the heat shock response signaling pathway - cell viability counter screen (AID 743209). Also: nearly all actives have a fitted effect of over 50% in size. To be noted: HSE-bla HeLa viability, CellTiter-Glo luminescence, 5 h; series mostly up to 62.6 µM. Summed up:
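Same-well multiplex: after 2.5 h room-temperature incubation with LiveBLAzer B/G substrate and fluorescence reading, CellTiter-Glo reagent was added to HSE-bla HeLa cells that had received compound for 5 h at 37 C; luminescence read after 30 min.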
Background: Quantitative high-throughput screening tests each substance at several concentrations.
For the molecule `ClC1=C(Cl)C2(Cl)C3C(Cl)C(Cl)CC3C1(Cl)C2(Cl)Cl` (centres undefined), the Potency is 21.8 µM (active) and 38.9 µM (active). To `O=C/C(Cl)=C(/Cl)C(=O)O` belongs 38.9 µM (active); to `Oc1ccc(C2(c3ccc(O)cc3)c3ccccc3-c3ccccc32)cc1`, 21.9 µM (active); to `CCCSP(=O)(OCC)SCCC`, “inactive”. For the molecule `c1ccc2c(c1)OCC(C1=NCCN1)O2` (centres undefined), the Potency result was “inactive”. `CC(Cc1ccc(C(C)(C)C)cc1)CN1C[C@@H](C)O[C@@H](C)C1` (some centres undefined): the Potency entry is “inactive”.

Regarding `CSCCCN=C=S`, the Potency was 43.6 µM (active). To `c1ccc2cc3c(cc2c1)-c1cccc2cccc-3c12` belongs “inactive”; to `CCN(CC)c1c([N+](=O)[O-])cc(C(F)(F)F)c(N)c1[N+](=O)[O-]`, “inactive”. The result for `Oc1ccc2ccc3cccc4ccc1c2c34` reads “inactive”; that for `Nc1ccc(Sc2ccc(N)cc2)cc1`, “inactive”; that for `O=C(O)C1C2CCC(O2)C1C(=O)O` (centres undefined), “inactive”. For the molecule `O=S(=O)(c1ccc(Cl)cc1)c1ccc(Cl)cc1`, the Potency entry was “inactive”. On to `O=C(CCCN1CCC2(CC1)C(=O)NCN2c1ccccc1)c1ccc(F)cc1`, for which the Potency entry is “inactive”. To `O=C(Nc1ccc2[nH]ccc2c1)c1cc2cc(F)ccc2n1Cc1cccc(F)c1` belongs 49 µM (active); to `N#C/C=C/C#N`, “inactive”.

With `CCCCOCN(C(=O)CCl)c1c(CC)cccc1CC`, the Potency entry is “inactive”.

`Cc1c(Cl)c(=O)oc2cc(OP(=O)(OCCCl)OCCCl)ccc12`: the Potency result was “inactive”. On to `CC(c1ccc(O)cc1)c1ccc(O)cc1`, for which the Potency entry is “inactive”. On to `CC1(c2ccc(Oc3ccccc3)cc2)OC(=O)N(Nc2ccccc2)C1=O` (centres undefined), for which the Potency was 34.9 µM (active).

In the case of `Oc1c(Br)c(Br)c(Br)c(Br)c1Br`, the Potency entry is “inactive”. Consider `COc1cc(C=O)cc2c1[C@H](COC(N)=O)[C@]1(OC(C)=O)ON2C[C@H]2[C@@H]1N2C(C)=O`, for which the Potency was 2.45 µM (active). To `ClC1=C(Cl)[C@]2(Cl)[C@@H]3[C@@H]4C[C@@H]([C@H]5O[C@@H]45)[C@@H]3[C@@]1(Cl)C2(Cl)Cl` belongs 48.9 µM (active). In the case of `N#CC(Cl)Cl`, the Potency entry is “inactive”. Consider `O=[N+]([O-])O.O=[N+]([O-])O.[Cd]`, for which the Potency entry is “inactive”. The result for `Cn1cc(C2=C(c3cn(C4CCN(Cc5ccccn5)CC4)c4ccccc34)C(=O)NC2=O)c2ccccc21` reads “inactive”; that for `O=C(O)COc1nc(Cl)c(Cl)cc1Cl`, “inactive”.

In the case of `CCOc1cc(C(C)(C)C)ccc1C1COC(c2c(F)cccc2F)=N1` (centres undefined), the Potency result was “inactive”.

For `CS(=O)(=O)c1ccc(C(=O)C2C(=O)CCCC2=O)c([N+](=O)[O-])c1`, the Potency entry was “inactive”.
